ClpP mod: qHTS Assay for Activators of ClpP; AID 651965, 2013; purified B. subtilis ClpP, FRET peptide cleavage, 20 min; 340,000 compounds, 1.9% hits; Potency, µM (highest dose often 57.5 µM), without a hit: at the top dose activity change, negative = active; ATP-dependent Clp protease proteolytic subunit (Bacillus subtilis (strain 168)), P80244; active = well fitted falling curve with a large enough effect; inconclusive = small, poorly fitted or top-dose-only effect; inactive = no such curve, though single readings can be large or run the other way; note: potency is the fitted concentration of half-maximal effect; the source files actives as falling curves though it sought activators and does not explain the sign; nearly all actives have a fitted effect of over 65% in size
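Buffer: 100 mM Tris/HCl pH8, 100 mM KCl, 0.05% low protease BSA, 2.5% glycerol, 0.01% Tween-20. ClpP 10 microg/mL final; 20 min RT; delta FRET normalized to ADEP and DMSO controls.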
Chronic BCR inh: blocks chronic active B-cell receptor signaling | ABC-DLBCL IkBa-CBG/CBR reporter, luminescence ratio, 4 h | Potency, µM (doses to about 46.1 µM), inactives show at the highest dose activity change, negative = inhibition, actives largely listed as inhibitors | 340,000 compounds, 0.05% hits | AID 493014; active = well fitted inhibition curve with a large enough effect in the signal ratio, with a control signal flat, not every such curve was filed as active; inconclusive = small, poorly fitted or top-dose-only effect, or effect the other way, or a change in a side signal; the % refers to the signal ratio;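 note: potency is the fitted concentration of half-maximal effect; plate controls were basal doxycycline-induced cells for no effect and cells given 10 µM MG132 for full effect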
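Compounds up to 46 uM were incubated four hours with TMD8 cells whose green CBG68 luciferase is fused to IkappaBalpha; red CBR luminescence normalised the signal, and concentration-effect curves were fitted to fusion, red and ratio data.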
KCNH2 3.1 block: KCNH2 3.1 (human) potassium channel inhibition; U2OS KCNH2 3.1, thallium flux FluxOr; stronger effect = lower value; 340,000 compounds, 0.95% hits; AID 720553; activity change, % (tested at about 1.8 µM);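 active = maximum activity change below -70%; inconclusive = maximum activity change from -70% to -50%; inactive = maximum activity change above -50%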;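 note: thallium influx rate constant from kinetic fluorescence after stimulation buffer; % is set by controls: 0 for no effect and ±100 for the full control effect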
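Thallium flux read-out: FluxOr dye with Red40 quencher in HBSS/HEPES, 45 min at RT. Rate constants from kinetic reads were normalized to positive and negative DMSO controls. Cells: U2OS virally expressing the 3.1 isoform.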
ALOX12 inh: ALOX12 (human) lipoxygenase inhibition | AID 1671190 | purified 12hLO, xylenol orange hydroperoxide absorbance | Potency, µM (top dose mostly 108 µM), inactives show at the top dose activity change, negative = inhibition, actives largely listed as inhibitors | 580,000 compounds, 1.1% hits; active = well fitted inhibition curve with a large enough effect; inconclusive = small, poorly fitted or top-dose-only effect, or another doubt; inactive = no such curve, though single readings can be large or run the other way; note: potency is the fitted concentration of half-maximal effect; % is set by controls: 0 for no effect and ±100 for the full control effect
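Hydroperoxide product was detected by ferrous iron/xylenol orange as the 573 to 405 nm absorbance ratio. Arachidonic acid at 40 uM (final) was turned over for 30 min at room temperature by 150 nM human 12hLO, pH 7.0 Hepes buffer, after 15 min compound preincubation.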
KCNH2 WT inh: blocks the wildtype human KCNH2 potassium channel; 340,000 compounds, 0.37% hits; U2OS, BacMam KCNH2, thallium flux FluxOr; stronger effect = lower value; activity change, % at 1.84 µM;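 active = maximum activity change below -70%; inconclusive = maximum activity change between -70% and -50%; inactive = maximum activity change above -50%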; note: % is set by controls: 0 for no effect and ±100 for the full control effect
Target sequence (Q12809 whole entry, looked up): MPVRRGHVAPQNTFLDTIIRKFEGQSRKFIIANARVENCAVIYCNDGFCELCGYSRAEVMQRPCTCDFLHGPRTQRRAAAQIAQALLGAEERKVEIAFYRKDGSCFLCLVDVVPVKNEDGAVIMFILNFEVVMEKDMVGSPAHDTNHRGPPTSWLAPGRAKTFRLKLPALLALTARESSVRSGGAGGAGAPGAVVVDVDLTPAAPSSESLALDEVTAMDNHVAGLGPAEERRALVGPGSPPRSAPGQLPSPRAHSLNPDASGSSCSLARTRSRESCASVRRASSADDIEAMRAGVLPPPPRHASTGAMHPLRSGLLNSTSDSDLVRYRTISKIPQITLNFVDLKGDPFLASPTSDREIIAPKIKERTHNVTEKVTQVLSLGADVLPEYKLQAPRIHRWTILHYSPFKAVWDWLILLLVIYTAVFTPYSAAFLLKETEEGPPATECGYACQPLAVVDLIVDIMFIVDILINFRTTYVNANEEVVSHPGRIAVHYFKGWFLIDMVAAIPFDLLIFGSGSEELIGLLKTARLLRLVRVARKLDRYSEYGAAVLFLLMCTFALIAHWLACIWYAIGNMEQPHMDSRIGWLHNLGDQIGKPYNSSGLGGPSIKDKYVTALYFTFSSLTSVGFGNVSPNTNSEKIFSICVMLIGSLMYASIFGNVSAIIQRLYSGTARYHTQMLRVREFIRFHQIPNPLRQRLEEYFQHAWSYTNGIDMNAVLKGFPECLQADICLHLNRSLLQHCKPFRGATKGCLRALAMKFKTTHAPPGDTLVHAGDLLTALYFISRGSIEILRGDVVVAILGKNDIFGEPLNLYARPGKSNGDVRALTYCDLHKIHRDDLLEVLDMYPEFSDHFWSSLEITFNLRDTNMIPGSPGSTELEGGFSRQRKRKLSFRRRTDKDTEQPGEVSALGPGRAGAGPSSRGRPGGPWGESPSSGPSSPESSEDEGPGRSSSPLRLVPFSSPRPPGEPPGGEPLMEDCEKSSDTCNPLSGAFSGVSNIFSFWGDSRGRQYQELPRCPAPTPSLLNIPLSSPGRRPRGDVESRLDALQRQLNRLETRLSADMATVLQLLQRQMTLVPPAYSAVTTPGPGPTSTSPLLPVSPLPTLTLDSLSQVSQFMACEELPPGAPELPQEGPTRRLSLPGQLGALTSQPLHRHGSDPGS
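U2OS cells transduced with wild-type KCNH2 virus are loaded with FluxOr dye for 45 min, and thallium flux is measured in kinetic reads before and after stimulation buffer. Rate constants are normalized to DMSO controls.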
LDHA inh: inhibitors of human lactate dehydrogenase A | purified LDHA, NADH/diaphorase-resazurin fluorescence; stronger effect = lower value | activity change, % (values are at about 110 or 230 µM) | 480,000 compounds, 0.15% hits | AID 1347041; in the data active = activity change below about -30%; inconclusive = mostly about -25% to -30%;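 note: plate controls were DMSO wells for no effect and wells without enzyme for full effect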
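LDH5 2 nM; NADH 0.06 mM, pyruvate 0.2 mM; 200 mM Tris pH 7.4, EDTA, Tween-20; 5 min RT. Detection: diaphorase 0.133 mg/mL + resazurin 37 µM, fluorescence ex540/em590 at 0 and 20 min; normalized to enzyme-free and DMSO wells.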
* hit, by the source's call; u = inconclusive; x = no result given; ! = not confirmed by another sample; [ ] = remark or other dose. Compounds with a hit are over-represented: about 3% of the library has one in this group of screens.

SMILES	ClpP mod	Chronic BCR inh	KCNH2 3.1 block	ALOX12 inh	KCNH2 WT inh	LDHA inh
Cc1ccc(N/N=C/c2ccc(C#N)cc2)cc1	x	x	x	u	x	5
C=C(C)C[C@H]1CC=C[C@H](CC(=C)C)N1	x	x	x	u	x	1
Cn1c(-c2cccc([N+](=O)[O-])c2)cnc1NCc1cccc([N+](=O)[O-])c1	1%	1%	-26	u	x	-13
O=C(OCc1nnc(-c2ccccc2)o1)c1cn(-c2ccccc2)nc1-c1ccccc1	10µM*	2%	-17	-7%	3	-5
Cc1ccc(NC(=O)NCC2CCN(Cc3cc(C)ccc3Cl)CC2)c(C)c1	1%	3%	-23	-5%	-151*	0
Cc1ccc(-c2cc(Nc3ccccc3)nc(C)n2)cc1	x	x	x	7.1µM*	x	-1
O=c1oc2cc(O)ccc2cc1-c1nc2c(s1)CCc1ccccc1-2	20µM*	u	-32	u	-157*	6
CN(C)CCNc1oc(-c2cccc(Cl)c2)nc1C#N	16µM*	15%	18	-44%	1	-33*!
Cc1ccc(-c2cc(C(=O)Nc3nccs3)c3ccccc3n2)c(C)c1	-3%	u	-27	-4%	7	-5
CCOC(=O)c1sc(-c2ccccc2)cc1NC(=O)Nc1ccccc1	u	u	-1	-3%	2	1
CCOc1cc(S(=O)(=O)N(Cc2ccccc2)Cc2ccccc2)c(OCC)cc1-n1cnnn1	28µM*	-1%	0	1%	4	1
O=C1NN(c2ccc(F)cc2)C(=O)/C1=C\c1cnn(-c2ccccc2)c1	x	9%	x	-19%	x	x
CCN(CC)CCNC(=O)c1ccc(NC(=O)Cc2cccc3ccccc23)cc1	x	-2%	-10	-27%	8	-13
Fc1cccc(Cc2noc(CN3CCN(C4CCc5ccccc5C4)CC3)n2)c1 (stereo not given)	x	-16%	-85*	-21%	-24	3
O=c1cnc(-c2ccc(Cl)cc2)cn1O	4%	3%	10	50µM*	x	-12
Cc1ccc(-c2cc(C(=O)NCc3ccccn3)c3ccccc3n2)cc1	14µM*	6%	-16	-19%	0	1
CC(C)(C)c1ccc(-c2nnc(SCC(=O)N3CCCC3=O)n2C2CCCC2)cc1	x	x	x	-27%	x	1
NC(=O)Cn1nnc(-c2ccc(CN3CCCCC3)cc2)n1	1%	1%	-82*	2%	-6	-3
CCOC(=O)c1[nH]c2ccc(F)cc2c1NC(=O)CCN1CCOCC1	x	-3%	-1	-17%	-1	-12
CCOc1ccc(/C=C2/SC(=O)NC2=S)cc1	-1%	u	-94*	-9%	-16	0
O=C(/C=C/c1ccco1)NCC(=O)N/N=C/c1ccc(Cl)cc1	-3%	3%	-25	u	1	-15
COc1cc(/C=N/N2CCN(c3ccccc3OC)CC2)ccc1OC(C)=O	28µM*	6%	7	29%	-4	0
CCOc1cc(/C=C/c2nc3ccccc3s2)ccc1O	x	x	x	40µM*	x	3
CCCCN(C(=O)C1CC(=O)N(CCc2ccc(OC)c(OC)c2)C1)c1c(N)n(CCCC)c(=O)[nH]c1=O (stereo not given)	x	0%	19	-18%	-1	-4
O=C(CCNC(=O)c1ccc(Cl)cc1)Nc1ccc(Cl)cc1F	x	1%	1	-7%	11	-4
SMILES	ClpP mod	Chronic BCR inh	KCNH2 3.1 block	ALOX12 inh	KCNH2 WT inh	LDHA inh
CCS(=O)(=O)Nc1ccc(-c2ccc(NS(=O)(=O)CC)c(OC)c2)cc1OC	11µM*	-8%	6	-13%	2	-4
COc1ccc(CNC(=O)Cn2c(=O)c3c(ncn3C3CCCC3)n(Cc3ccccc3)c2=O)cc1	x	x	x	-10%	x	-2
CCc1ccccc1NC(=O)CC1CC2CCC1C2 (stereo not given)	x	x	x	-20%	x	-3
O=C(NCCCn1ccnc1)/C(=C\c1cccs1)NC(=O)c1ccccc1	-1%	0%	-45	-13%	6	-2
c1ccc2c(c1)CC(N1CCC(CN(Cc3ccc4nonc4c3)CC3CCCO3)CC1)C2 (stereo not given)	x	x	x	19%	x	x
CCCNC(=S)NC(C)C12CC3CC(CC(C3)C1)C2 (stereo not given)	x	x	x	u	x	-7

Compound activity from PubChem.
